# Laboratory results published in ChEMBL document CHEMBL1157539, “Thousands of chemical starting points for antimalarial lead identification” (Nature, 2010).
# Tests used:
# Type in all cases: functional
# Plasmodium falciparum [1] = assay: GSK_TCMDC: Inhibition of Plasmodium falciparum 3D7 in whole red blood cells, using parasite LDH activity as an index of growth. Test compounds present at 2uM
# Plasmodium falciparum [2] = assay: GSK_TCMDC: Inhibition of Plasmodium falciparum Dd2 in whole red blood cells, using parasite LDH activity as an index of growth. Test compounds present at 2uM
# HepG2 = assay: GSK_TCMDC: Percent inhibition of human HepG2 cell line. Test compounds present at 10uM.
Structure (SMILES),Inhibition (Plasmodium falciparum [1]) [%],Inhibition (Plasmodium falciparum [2]) [%],Inhibition (HepG2) [%]
COc1ccc(C(=O)Nc2cc(Br)c3c(c2)CNCC3)cc1C(F)(F)F.Cl,90,4,13
Cl.O=C(Nc1ccc(Cl)c(Cl)c1)N1CCc2cc3nccc(N4CCN5CCC[C@H]5C4)c3cc21,100,75,2
Nc1cccc(CNCc2cccc(-c3csc(-c4nc5ccccc5[nH]4)c3)c2)c1.O=C(O)C(F)(F)F,100,63,13
Cc1ccccc1CCNC(=O)c1ccc(N2CCN(c3ccncc3)CC2)nc1.O=C(O)C(F)(F)F,95,20,10
Cc1c(OC(C)C)nc2ccccc2c1C(=O)N[C@H](c1cccc(F)c1)C1CC1,83,34,6
Cc1ccc(-n2ncc(C(=O)Nc3cc(Cl)cc(Cl)c3)c2C2CCNCC2)cc1C.Cl,100,77,65
COc1ccc(Nc2nc(=Nc3ccccc3)nc(NN=Cc3cc(Cl)ccc3O)[nH]2)cc1,100,10,55
COc1ccc(CCNCc2cc3c(C(C)(C)C)nn(-c4ccc(Cl)cc4)c3[nH]c2=O)cc1OC,100,99,13
OC(CNCc1cccc(Oc2ccc(Cl)cc2)c1)c1cc(C(F)(F)F)cc(C(F)(F)F)c1 (configuration not stated),99,100,0
CCCC(C)Nc1nc(C)cc(N[C@@H](CC(C)C)C(=O)NCc2ccc(C)cc2)n1.O=C(O)C(F)(F)F (some centres not stated),98,51,16
Cc1cc(F)ccc1[C@H]1C[C@H](N2CCOCC2)CCN1C(=O)N(C)[C@@H](C)c1cc(C(F)(F)F)cc(C(F)(F)F)c1.Cl,100,99,4
COc1ccc(NC(=O)/C=C/c2cc(Br)ccc2F)cc1OCCN(C(C)C)C(C)C.O=C(O)C(F)(F)F,100,14,22
CCCCC(CC)C(=O)C(NC(=O)[C@H](CSC(c1ccccc1)(c1ccccc1)c1ccccc1)NC(=O)OC(C)(C)C)C(=O)OC (some centres not stated),88,31,8
COc1cc(C(C)C)ccc1C1CCN(CCCCNC(=O)c2ccc(NC(=O)c3ccc(Cl)cc3)cc2)CC1.O=C(O)/C=C/C(=O)O,98,99,100
O=C(O)C(F)(F)F.c1ccc(C2CCN(Cc3ccc(-c4c[nH]c5nc(NC6CCCC6)ncc45)cc3)CC2)cc1,82,9,39
O=C(Nc1ccc(-c2cccc(-c3nc4ccccc4[nH]3)c2)cc1)Nc1ccc(F)c(F)c1F,100,96,74
COc1ccc(-c2ccc(CNCc3ccsc3)cc2)cc1S(=O)(=O)NCCN1CCCC1.O=C(O)C(F)(F)F,94,30,22
O=C(Nc1cccc(-c2ccc(-c3nc4cc(C(F)(F)F)ccc4[nH]3)cc2)c1)c1ccncc1,100,90,79
CCC[C@@H]([C@@H](CC1CCCCC1)C(=O)N[C@H](C(=O)Nc1nccs1)[C@H](C)O)N(O)C=O,99,75,0
Nc1cccc(CNCc2cccc(-c3cccc(-c4nc5ccccc5[nH]4)c3)c2)c1.O=C(O)C(F)(F)F,100,84,1
COc1cccc(C(=O)Nc2ccc(S(=O)(=O)c3cc4c(cc3OC)CCN(C)CC4)cc2)c1,86,3,0
CC[C@H](C)CNC(=O)c1cncc(-c2ccc(CN3CCC(N4CCCC4)CC3)cc2)c1.O=C(O)C(F)(F)F,100,100,0
Cc1cc2nc(-c3ccc(C(=O)NCc4cccc(F)c4)cc3)[nH]c2cc1C,91,6,0
Cc1ccc(C2CC(=O)CC(c3ccccn3)C2[N+](=O)[O-])cc1 (configuration not stated),97,2,5
CCN(CC)CCOc1ccc(NC(=O)c2oc3ccccc3c2C=Cc2ccccc2)cc1.O=C(O)/C=C/C(=O)O,98,54,51
COCCNC(=O)c1ccc(OC2CCN(Cc3ccc(F)c(F)c3)CC2)c(Cl)c1,88,73,8
Cc1nc2ccc(F)cc2n1C1CCN(C(=O)Cc2ccc(F)c(F)c2)CC1,100,99,2
Oc1ccc(-c2nc(-c3ccc4oc5ccc(-c6[nH]c(-c7ccc(O)cc7)nc6-c6ccccc6)cc5c4c3)c(-c3ccccc3)[nH]2)cc1,84,71,0
CCOC(=O)NCC(=O)Nc1cccc(-c2cccc(-c3nc4cccc(C)c4[nH]3)c2)c1,88,35,14
